The full ranking holds about 59,000 sequences; the median of the read-out is about -0.00055, and the lowest 2% start at about -2. This excerpt belongs to a sample that is enriched for the lowest values.

The nature of the experiment: Identification of proteins required for the processing of the EWS-FLI1 nascent transcript.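 Further: robust z of luciferase light less the median z of siRNAs with the same seed.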 The following applies: TC32 Ewing sarcoma NR0B1-luc vs CMV-luc (EWS-FLI1 target promoter against control promoter), 48 h; screened at 20 nM (by protocol). The essentials: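 TC32 Ewing sarcoma cells carrying NR0B1-promoter or CMV-promoter luciferase reporters were reverse-transfected with single siRNAs at 20 nM, three per gene genome-wide. Luminescence was read after 48 h and normalized to non-targeting controls.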
Consider UAUAUUAGCGGUAACGGUG against RPL15P3, for which the seed-corrected z-score is -2.66. For UGAGUACCGUGAUAAAUGC against TAS1R2 the value was 0.56. For AAAGAUAUCAGUGACGAAG against HIST1H2BA the value was -0.152; for UUGUGGUUUAGGGUUUUCU against YBX1, -2.1; for UUCUUGUAGUCCUCUAGGC against FZD8, 0.236. For UACAGAUCCGCGAUGUACU against RCN3 the value was 0.823; for UUUGCGGUCACAAUUGGGC against IGFBP5, -0.759; for UUGAUUUUCUCCUCCAUCC against JAKMIP1, -0.126.

The sequence UCGUCUUCGCUUUAUAUCC against EFR3A had a seed-corrected z-score of -3.4. Sequence UCUUGAUAAGAGACCAGCU against PRR3 registered a seed-corrected z-score of 0.373. Sequence AGGUGGAAGAGAAAUAUCU against OR4D11 gave a seed-corrected z-score of -0.264. In the case of ACAGUAUCCUCAGAUGUCC against SHROOM2 it was 0.0618; in that of AAAAGAUGCCCAUUCAUUG against DCDC2C, 1.89. For UUGCGGUAGACGAUGAUGC against ADAM8 the value was -1.99; for UUUGGGUCAACGGUGAGGU against KIAA2012, 0.316. For UCGGUGUUCACGUAGCCCU against SYNGR3 the value was -0.68; for UUCCGGUCAUAAUUCAGCC against PPFIA4, -0.228. AUAGUAAUUCCUGGUAAAG against CYBA registered a seed-corrected z-score of -3.24.

The sequence UCAGUGGAAGGAAUCCUCA against OR13C8 had a seed-corrected z-score of 1.06.

As to UCUACAAGUAAUGAAGGCC against ZFP62, the seed-corrected z-score was 0.853.

The sequence UUUGUUCCAAGGCAUUCAC against CCDC129 gave a seed-corrected z-score of 1.07.

Sequence UUACUUUCUUCAACCAAAG against TRMT6 returned a seed-corrected z-score of 0.527.

Sequence UUCAAUGAUAAUAAGGUUG against SF3B3 returned a seed-corrected z-score of -3.05. As for UAUUGAAUGAUGUGGAGUC against PTCD2, the seed-corrected z-score worked out at 0.667. For AUCUUGAUAGGGACCUUGG against PRAP1 the value was 0.654; for ACAGCUACCACAAAUGCAG against NDUFB3, 1.34; for AUGGGAAUAGGAAAGUAUG against OR2M4, -2.09. In the case of UACGGUCACUGAUAGUUGG against CYP17A1 it was -0.42. The sequence UAUGUAACUGACAAUGACG against ADGRA3 registered a seed-corrected z-score of -0.447. For UUCAUUAGCACAUAAGCGG against HENMT1 the value was 0.665.

In turn, UCUUAUUGAAAAUCUCAGC against NR1H4 had a seed-corrected z-score of 0.518. In the case of UUGAUUUCCACUCCUUUUG against SGCD it was -0.522; in that of UAAGUUUUGAGGAUAGGUG against ZNF117, 0.415; in that of UUAAGUCUAGGGCAAAUUC against OGFOD1, 0.0394.

In the case of UAUCCGAUCACCACUCUCC against MYOM3, the seed-corrected z-score was -0.29. On to UGUCUGAUUCAUUAUGAGC against CCDC74A, for which the seed-corrected z-score is -0.71. The sequence ACCGUUACAUAUUCUAUCC against SUPT6H had a seed-corrected z-score of -4.84.

UUUAUCGAAAGCAAAAUUG against MTPAP had a seed-corrected z-score of 0.577. In the case of UUUCUUAGAAAGCGGUUCC against MORN5 it was -0.0295; in that of UAAAUAGUUCUCGUCUUUC against EHF, 0.511; in that of UAUUUGGGUGGUUCAGUUG against NEK6, -0.0182. For AAUGUACUAUCUACUUGCC against ZNF507 the value was -0.378; for UUGUAAUCAAAGUAGUAGC against PSMD8, -5.85. UUAGUCUUCCCGGAUUGCC against ADAR yielded a seed-corrected z-score of 0.696. For UGCAUAGACAGAUUAAGCC against SEC22A the value was -0.0597; for UCUGGUUUUUGUACCCGCC against LOC403323, -0.673; for AAAAUAGAGGUCACCAUAC against C1orf35, 0.456. In the case of UUUUUCGACAGGAAAGUGU against C5orf60 it was 0.245; in that of UUACUUAGUCUUGUGGUGG against HIST1H2AJ, 0.917; in that of UGCAGGUUCAGCUUGUCUG against LGALS2, -2.58.

As for AUUGUGGUAGUAGUGUUGG against NUP62CL, the seed-corrected z-score was -2.29. In the case of UACUUGACGAUGUUGCGCG against ADGRL1 it was -0.114. In the case of UUAUUGACACGAAUACAUC against BTG3 it was 0.565; in that of UCUCUGAUGAGCAUUAAGG against ZNF26, -0.977; in that of UAUCAUCCAAAACUGUAUC against ASNSD1, 0.0108. In the case of UUGGGUUCGAUAUCUGCUU against CALML4 it was 0.413. In turn, UCACUUUGAACUUUCCGGC against SCP2D1 returned a seed-corrected z-score of -1.27. For UCAGGUGUAGGAUUCCGAC against XAGE2, the seed-corrected z-score was -2.85.

In turn, AAAAGUCCUAGCAUAUUCC against ZER1 came in with a seed-corrected z-score of 0.406.

For UCAGGGUCCAUUGUCACCA against IGSF23, the seed-corrected z-score stood at -0.567. In the case of UCUUCUCUAAGUCUAGGUC against POM121 it was 0.532.

On to UAAAAUACCCACGUGGUUC against TMEM150A, for which the seed-corrected z-score was determined as 0.686. For UCUGCUCCCACAAUGAAAC against RPLP0 the value was -2.42; for UACUGGUCAAUCGCUGUUC against CEP192, -0.996; for UAGCGGGUCUCAUCAAAGC against HGFAC, 1.53.

UGAGCGAUUGUUAAAUGCC against ZNF781: the seed-corrected z-score was -0.576. For UUCUGCUUUGCAUAUCUCC against POU5F1 the value was -2.72.

(Values after PubChem BioAssay AID1159506 (National Center for Advancing Translational Sciences (NCATS), 2015).)
